Results filed as inconclusive are left out. The source made the active and inactive calls. How the source made its calls, unless noted: active means hit-call score of the fitted dose curve at least 0.9, where 1 is the maximum; inactive means score below 0.9.
Key:
[1] = ACEA_ER_80hr: ACEA Biosciences xCELLigence Real-Time Cell Analysis on Estrogen Receptor Agonism for Proliferation (AID 2282667; active means hit-call score of the fitted dose curve at least 0.9, where 1 is the maximum); details: T47D proliferation, impedance (xCELLigence), 80 h
Summary of the method: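 Cell-growth kinetics were measured by impedance in T47D cells treated continuously with compound (top 100 uM final, 1:4 steps, 8 points). Activity at 80 h was scored as signal gain over the DMSO baseline.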

[2] = ATG_CRE_CIS: Attagene CIS-FACTORIAL HepG2 Assay for human cAMP Responsive Element (CRE) binding protein 3 (AID 2282926); details: HepG2 CRE cis-reporter, Attagene multiplexed mRNA; actives raise or lower the signal
Summary of the method: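 Cells carrying cis-regulated reporter constructs respond through their own endogenous factors. After 24 h treatment, RNA is reverse-transcribed, amplified, labelled and sized by capillary electrophoresis; up- and down-regulation are both scored against vehicle.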

[3] = target: CCAAT/enhancer-binding protein beta (Homo sapiens) (UniProt P17676); test: ATG_C_EBP_CIS: Attagene CIS-FACTORIAL HepG2 Assay for human CCAAT/Enhancer Binding Protein (C/EBP) beta (AID 2282927); details: HepG2 Attagene cis-factorial transcription factor reporter; actives raise or lower the signal
CCAAT/enhancer-binding protein beta (Homo sapiens), sequence (P17676 whole entry, looked up): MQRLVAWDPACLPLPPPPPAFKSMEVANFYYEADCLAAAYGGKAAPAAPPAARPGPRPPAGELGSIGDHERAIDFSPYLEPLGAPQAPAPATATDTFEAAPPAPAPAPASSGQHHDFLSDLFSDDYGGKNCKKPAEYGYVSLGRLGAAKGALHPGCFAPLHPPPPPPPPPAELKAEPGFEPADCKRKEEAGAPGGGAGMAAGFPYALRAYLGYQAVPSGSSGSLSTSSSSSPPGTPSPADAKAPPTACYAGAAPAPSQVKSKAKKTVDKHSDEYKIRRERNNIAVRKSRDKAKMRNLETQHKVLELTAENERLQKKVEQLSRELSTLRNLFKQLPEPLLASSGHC
Summary of the method: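 Changes in reporter mRNA, rather than exogenous chimeric receptor activity, reflect native C/EBP signalling in transfected HepG2 cells dosed for 24 h; transcripts are detected by RT-PCR and capillary electrophoresis.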

[4] = ATG_DR4_LXR_CIS: Attagene CIS-FACTORIAL HepG2 Assay for human Liver X Receptor (LXR), DR4 submotif (AID 2282929); details: HepG2 Attagene DR4 cis-reporter, mRNA transcription; actives raise or lower the signal
Summary of the method: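 Total RNA from 24 h-treated, MRTU-transfected HepG2 cells underwent reverse transcription, PCR, fluorescent primer extension and restriction digestion before capillary electrophoresis. Both increases and decreases in reporter signal were fitted against DMSO.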

[5] = target: Aryl hydrocarbon receptor (Homo sapiens) (UniProt P35869); test: ATG_Ahr_CIS: Attagene CIS-FACTORIAL HepG2 Assay for human Aryl Hydrocarbon Receptor (Ahr) (AID 2282930); details: HepG2 AhR cis-factorial reporter transcription; actives raise or lower the signal
Aryl hydrocarbon receptor (Homo sapiens), sequence (P35869 whole entry, looked up): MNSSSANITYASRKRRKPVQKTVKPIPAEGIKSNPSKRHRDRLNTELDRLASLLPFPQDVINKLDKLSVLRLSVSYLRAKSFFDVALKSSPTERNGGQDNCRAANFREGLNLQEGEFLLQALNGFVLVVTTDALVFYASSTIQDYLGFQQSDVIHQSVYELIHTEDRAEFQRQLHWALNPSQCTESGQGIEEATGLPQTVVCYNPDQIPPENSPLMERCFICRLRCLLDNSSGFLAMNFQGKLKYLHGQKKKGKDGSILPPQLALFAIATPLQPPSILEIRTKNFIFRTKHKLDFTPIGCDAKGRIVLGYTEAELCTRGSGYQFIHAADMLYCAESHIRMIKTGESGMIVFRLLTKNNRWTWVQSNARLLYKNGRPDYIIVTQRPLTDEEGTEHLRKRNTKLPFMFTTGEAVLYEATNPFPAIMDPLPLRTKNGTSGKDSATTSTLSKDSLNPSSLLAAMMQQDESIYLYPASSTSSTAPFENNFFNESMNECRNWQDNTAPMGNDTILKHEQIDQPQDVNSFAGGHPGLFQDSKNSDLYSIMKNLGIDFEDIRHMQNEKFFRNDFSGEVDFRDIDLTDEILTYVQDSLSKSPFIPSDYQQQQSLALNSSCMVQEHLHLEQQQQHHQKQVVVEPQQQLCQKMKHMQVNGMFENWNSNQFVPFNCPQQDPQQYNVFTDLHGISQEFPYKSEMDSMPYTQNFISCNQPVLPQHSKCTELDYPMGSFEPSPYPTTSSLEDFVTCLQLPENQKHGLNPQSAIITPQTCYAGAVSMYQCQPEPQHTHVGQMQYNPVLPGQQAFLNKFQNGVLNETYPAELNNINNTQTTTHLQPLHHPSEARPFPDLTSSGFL
Summary of the method: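 HepG2, transient MRTU (cis) transfection, 24 h exposure. RNA → cDNA → PCR → 6-FAM primer extension → HpaI 2 h 37 C → CE. Fit: bidirectional, DMSO baseline.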

[6] = ATG_AP_1_CIS: Attagene CIS-FACTORIAL HepG2 Assay for human Activator Protein 1 (AP-1) (AID 2282931); details: HepG2 Attagene cis-factorial AP-1 reporter mRNA; actives raise or lower the signal
Summary of the method: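 HepG2, transient cis-reporter transfection; 24 h; readout RT-PCR/CE fluorescence; DMSO baseline, gain and loss fitted.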

[7] = ATG_AP_2_CIS: Attagene CIS-FACTORIAL HepG2 Assay for human Activator Protein 2 (AP-2) (AID 2282932); details: HepG2 AP-2 cis-reporter, Attagene transcription factor profiling; actives raise or lower the signal
Summary of the method: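 Endogenous transcription factor activity is reported through transfected multiplex reporter constructs in HepG2, after 24 h of compound exposure. Transcripts were quantified by RT-PCR and capillary electrophoresis of fluorescent fragments. Bidirectional fit against DMSO.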

[8] = ATG_BRE_CIS: Attagene CIS-FACTORIAL HepG2 Assay for human Bone Morphogenetic Protein (BMP) Response Element (BRE) (AID 2282933); details: HepG2 BMP response element reporter, Attagene transcription factor profiling; actives raise or lower the signal
Summary of the method: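 Gain- or loss-of-signal was derived by bidirectional fitting against DMSO controls. The signal came from reporter mRNA, measured by RT-PCR and capillary electrophoresis, in HepG2 cells transiently carrying multiple reporter units and dosed for 24 h.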

[9] = target: Retinoic acid receptor alpha (Homo sapiens) (UniProt P10276); test: ATG_DR5_RAR_CIS: Attagene CIS-FACTORIAL HepG2 Assay for human Retinoic Acid Receptor Alpha (RARE), DR5 submotif (AID 2282934); details: HepG2 Attagene cis-factorial RARE DR5 reporter, mRNA; actives raise or lower the signal;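 on AC50: reporter responds to endogenous RAR alpha beta and gamma in HepG2 not RARA alone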
Retinoic acid receptor alpha (Homo sapiens), sequence (P10276 whole entry, looked up): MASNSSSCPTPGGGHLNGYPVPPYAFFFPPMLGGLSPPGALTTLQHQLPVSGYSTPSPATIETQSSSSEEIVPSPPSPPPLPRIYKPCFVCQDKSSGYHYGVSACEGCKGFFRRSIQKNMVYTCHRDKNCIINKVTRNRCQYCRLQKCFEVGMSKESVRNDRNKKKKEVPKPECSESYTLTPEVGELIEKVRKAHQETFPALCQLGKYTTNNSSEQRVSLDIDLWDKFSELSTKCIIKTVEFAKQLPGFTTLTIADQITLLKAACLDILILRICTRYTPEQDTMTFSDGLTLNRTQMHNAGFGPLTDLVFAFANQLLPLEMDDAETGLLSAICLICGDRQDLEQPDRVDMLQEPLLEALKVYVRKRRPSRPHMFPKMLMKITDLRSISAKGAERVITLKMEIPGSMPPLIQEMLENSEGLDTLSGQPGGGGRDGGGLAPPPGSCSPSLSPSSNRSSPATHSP
Summary of the method: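 HepG2, transient cis-reporter transfection, 24 h exposure. mRNA readout: RT-PCR, FAM label, HpaI cut, capillary electrophoresis. DMSO baseline, gain/loss fitting.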

[10] = target: Transcription factor E2F1 (Homo sapiens) (UniProt Q01094); test: ATG_E2F_CIS: Attagene CIS-FACTORIAL HepG2 Assay for human E2F Transcription Factor 1 (AID 2282935); details: HepG2 Attagene cis-reporter, E2F reporter RNA transcripts; actives raise or lower the signal
Transcription factor E2F1 (Homo sapiens), sequence (Q01094 whole entry, looked up): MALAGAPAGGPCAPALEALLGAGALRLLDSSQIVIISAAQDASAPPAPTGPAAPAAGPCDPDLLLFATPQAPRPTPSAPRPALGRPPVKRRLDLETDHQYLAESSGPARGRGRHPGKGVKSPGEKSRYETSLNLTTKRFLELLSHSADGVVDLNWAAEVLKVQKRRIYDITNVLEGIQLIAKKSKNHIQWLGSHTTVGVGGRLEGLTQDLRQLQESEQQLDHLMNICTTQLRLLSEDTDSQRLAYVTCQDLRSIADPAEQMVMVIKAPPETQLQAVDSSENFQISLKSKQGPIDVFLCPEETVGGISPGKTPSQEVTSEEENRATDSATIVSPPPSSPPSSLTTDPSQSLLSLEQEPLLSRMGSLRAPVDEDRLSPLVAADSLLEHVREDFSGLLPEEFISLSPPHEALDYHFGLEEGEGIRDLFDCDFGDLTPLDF
Summary of the method: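 Gain or loss of reporter transcript, fitted against DMSO, reflects E2F1-driven transcription. Transiently transfected HepG2 dosed 24 h before RNA isolation. Quantified by fluorescent RT-PCR products separated by capillary electrophoresis.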

[11] = ATG_E_Box_CIS: Attagene CIS-FACTORIAL HepG2 Assay for human Enhancer Box (E-box) (AID 2282936); details: HepG2 E-box cis-reporter transcription, actives raise or lower the signal
Summary of the method: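 E-box-driven reporter transcripts measured in transiently transfected HepG2 after 24 h exposure: RNA reverse-transcribed, PCR-amplified, fluorescently labelled, digested and resolved by capillary electrophoresis. Gain or loss relative to DMSO.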

[12] = ATG_M_61_CIS: Attagene CIS-FACTORIAL HepG2 Assay for M61 Transcription Factor (Internal Marker) (AID 2282937); details: HepG2 Attagene CIS-FACTORIAL M61 internal marker reporter; actives raise or lower the signal
Summary of the method: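 Transfect HepG2 with MRTUs; dose 24 h; isolate RNA; reverse-transcribe with DNase I treatment; PCR-amplify, FAM-label and cut with HpaI for 2 h at 37 C; resolve by CE. Bidirectional fitting against DMSO.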

[13] = ATG_EGR_CIS: Attagene CIS-FACTORIAL HepG2 Assay for human Early Growth Response 1 (EGR1) (AID 2282938); details: HepG2 Attagene CIS-FACTORIAL EGR reporter mRNA; actives raise or lower the signal
Summary of the method: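 After a 24 h treatment of transiently transfected HepG2 cells, total RNA was reverse-transcribed and reporter sequences PCR-amplified, labelled and run on capillary electrophoresis. Reporters sit under cis-regulatory promoters sensing endogenous factors.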

[14] = ATG_M_19_CIS: Attagene CIS-FACTORIAL HepG2 Assay for M19 Transcription Factor (Internal Marker) (AID 2282939); details: HepG2 Attagene CIS-FACTORIAL M19 internal marker reporter; actives raise or lower the signal
Summary of the method: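 Following a 24 h exposure, RNA from transfected HepG2 cells was reverse-transcribed, PCR-amplified with reporter-specific primers, end-labelled with 6-FAM and HpaI-digested before capillary separation. Values represent gain or loss versus DMSO.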

[15] = ATG_ERE_CIS: Attagene CIS-FACTORIAL HepG2 Assay for Estrogen Response Element (ERE) (AID 2282940); details: HepG2 ERE cis-reporter, Attagene RNA transcript; actives raise or lower the signal
Summary of the method: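 HepG2, transient cis-reporter units, 24 h exposure. RNA isolated, oligo(dT) RT, reporter-specific PCR, FAM extension, HpaI cut, CE detection. Gain/loss-of-signal vs DMSO.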

[16] = ATG_Ets_CIS: Attagene CIS-FACTORIAL HepG2 Assay for human Erythroblast Transformation Specific (ETS) (AID 2282941); details: HepG2 ETS cis-reporter transcription, actives raise or lower the signal
Summary of the method: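 Multiplexed reporter transcript profiling: HepG2, 24 h treatment, total RNA to cDNA, PCR, 6-FAM labelling, HpaI cut, capillary electrophoresis. Gain- or loss-of-signal fitted against DMSO.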

[17] = ATG_FoxO_CIS: Attagene CIS-FACTORIAL HepG2 Assay for human Forkhead box O (FoxO) (AID 2282943); details: HepG2 Attagene cis-reporter, FoxO element, mRNA; actives raise or lower the signal
Summary of the method: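 Human hepatoma HepG2 cells carry transiently introduced reporter transcription units controlled by cis promoter elements. Chemical treatment lasted 24 h, and mRNA signal was compared with DMSO.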

[18] = ATG_GATA_CIS: Attagene CIS-FACTORIAL HepG2 Assay for human GATA Binding Protein (AID 2282944); details: HepG2 GATA cis-element reporter, Attagene multiplex mRNA; actives raise or lower the signal
Summary of the method: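 DMSO serves as negative control and baseline for bidirectional fitting of reporter mRNA changes. HepG2 cells bearing transiently transfected cis-promoter reporters were exposed 24 h; transcripts detected via RT-PCR and capillary electrophoresis.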

[19] = target: Hepatocyte nuclear factor 3-beta (Homo sapiens) (UniProt Q9Y261); test: ATG_FoxA2_CIS: Attagene CIS-FACTORIAL HepG2 Assay for human Forkhead box A2 (FOXA2) (AID 2282942); details: HepG2 cis-reporter transcription factor activity, 24 h; actives raise or lower the signal
Hepatocyte nuclear factor 3-beta (Homo sapiens), sequence (Q9Y261 whole entry, looked up): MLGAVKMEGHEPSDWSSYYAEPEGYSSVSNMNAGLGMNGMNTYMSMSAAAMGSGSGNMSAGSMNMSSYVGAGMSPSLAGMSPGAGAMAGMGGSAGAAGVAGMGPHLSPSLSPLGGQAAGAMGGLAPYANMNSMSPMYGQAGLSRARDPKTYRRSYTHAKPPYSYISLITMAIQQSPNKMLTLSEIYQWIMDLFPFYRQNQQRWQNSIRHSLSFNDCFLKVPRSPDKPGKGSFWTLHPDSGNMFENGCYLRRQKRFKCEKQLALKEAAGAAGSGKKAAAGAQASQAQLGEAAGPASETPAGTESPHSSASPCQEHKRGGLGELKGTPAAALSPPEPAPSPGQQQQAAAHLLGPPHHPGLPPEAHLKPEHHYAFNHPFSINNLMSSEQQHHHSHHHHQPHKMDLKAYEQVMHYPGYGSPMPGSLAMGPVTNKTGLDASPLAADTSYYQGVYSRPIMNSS
Summary of the method: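 24 h dosing of HepG2 bearing cis-reporter constructs; mRNA readout by RT-PCR/CE fluorescence; bidirectional fit, DMSO baseline.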

[20] = ATG_CMV_CIS: Attagene CIS-FACTORIAL HepG2 Assay for human CMV (Internal Marker) (AID 2282928); details: HepG2 CMV promoter reporter, transcription factor profiling; actives raise or lower the signal;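 further: endpoint acts as a background internal control marker rather than a target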
Summary of the method: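 Fluorescence intensity of RT-PCR-derived reporter fragments, resolved by capillary electrophoresis, gives the signal. HepG2 liver cells bearing transfected cis-element reporters were treated 24 h; activity in either direction was fit relative to DMSO-treated controls.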

Measured: AC50

CC(C=O)c1ccccc1 (centres undefined)
not listed: [19] | [20]
inactive: all other assays above

CC(C)=CCl
not listed: [18] | [20]
inactive: all other assays above

C[Si]1(C)O[Si](C)(C)O[Si](C)(C)O[Si](C)(C)O[Si](C)(C)O1
active: [4] 36.2 µM
not listed: [13] | [20]
inactive: all other assays above

CCCCC/C=C\C/C=C\CCCCCCCC(=O)O
active: [4] 76.9 µM | [5] 100 µM | [6] 153 µM
not listed: [13] | [14] | [19] | [20]
inactive: all other assays above

NC(=O)Nc1ccccc1
not listed: [4] | [7] | [13]
inactive: all other assays above

Oc1ccc(-c2ccccc2)c(Cl)c1
active: [1] 10.5 µM | [2] 33.4 µM | [6] 60.2 µM | [8] 33.4 µM | [13] 53.9 µM | [15] 9.09 µM
not listed: [7] | [20]
inactive: all other assays above

c1ccc(Nc2cccc3ccccc23)cc1
inactive: [1] | [5] | [11] | [19] | [18]
active: [2] 48.3 µM | [3] 45.7 µM | [20] 33.4 µM | [6] 53.7 µM | [8] 49.2 µM | [9] 33.4 µM | [10] 33.4 µM | [14] 47.9 µM | [15] 2.06 µM | [16] 33.4 µM | [17] 53.2 µM

O=C1CCCN1C1CCCCC1
not listed: [15] | [20]
inactive: all other assays above

From PubChem BioAssay (EPA / NIEHS)
